# Hits are enriched below; roughly 4.2% of the tested compounds scored in any of these assays.
# AHR act: activates the human aryl hydrocarbon receptor; P35869; AID 2796; 2.5% of 320,000 active; AHR-responsive luciferase reporter cells, luminescence; activation, % at 5 µM; in the data active = activation above about 47%;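 note: 0% = vehicle wells and 100% = reference agonist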
# MITF act: MITF TRPM1 promoter activation in melanoma cells. SK-MEL-5 TRPM1-promoter luciferase, 24 h; % of positive control, neutral wells = 0. 0.75% of 300,000 active. activation, % at 12.5 µM. AID 588334;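 active = mean activation of at least 80% with every replicate also reaching 80%; inconclusive = mean reaches 80% but some replicate falls short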;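 note: 0% = neutral control wells and 100% = parthenolide positive control wells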
# esBAF inh: blocks esBAF chromatin remodeling in mouse ES cells; 2% of 350,000 active; reporter increase, % at 12.5 µM; Bmi1-luciferase knock-in reporter, 24 h; 100% = twice the neutral-well signal; AID 602393; in the data active = activation above about 40%; inconclusive = no clear call, values can overlap the other calls;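 note: 0% = median of the plate's neutral control wells and 100% = double that signal; a rise in the Bmi1 reporter signal indicates esBAF inhibition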
# GAA850 FXN act: frataxin GAA850 promoter activation; HEK293 lucGAA850 FXN promoter luciferase reporter, 24 h; percent of 10 µM SAHA response; activation, % at 6 µM; 0.56% of 360,000 active; AID 540364;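 active = activation above the average of all compounds screened plus 3 SD, cutoff fixed separately per campaign, cut at about 7.5% in these data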;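 note: 0% = DMSO wells and 100% = 10 µM SAHA wells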
# Wnt bcat act: activators of Wnt/beta-catenin signaling | activation, % at 9.35 µM | 1.2% of 300,000 active | Wnt/beta-catenin reporter cell assay, activator, plate reader; in the data active = activation above about 30%, passing the limit was not always enough; inconclusive = no clear call, values can overlap the other calls;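 note: 0% = neutral control wells and 100% = positive control wells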
# AHR act confirm: confirmation of human aryl hydrocarbon receptor activators. shares compounds with AHR act. human cells, AHR-responsive luciferase reporter, luminescence. activation, % at 9 µM. 87% of 2,300 active. AID 2845; in the data active = activation above about 49%;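 note: HepG2 hepatoma cells carrying a DRE-driven firefly luciferase reporter; 0% = vehicle wells and 100% = reference agonist wells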
# PXR act counter: counter-screen for AHR activators: human PXR activators. shares compounds with AHR act. cell-based PXR reporter, luciferase luminescence. activation, % at 11.6 µM. 88% of 2,300 active. AID 434939; in the data active = activation above about 11%;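 note: human hepatoma DPX-2 cells expressing full-length human PXR; 0% = DMSO and 100% = reference agonist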
# Target sequence (O75469 whole entry, looked up): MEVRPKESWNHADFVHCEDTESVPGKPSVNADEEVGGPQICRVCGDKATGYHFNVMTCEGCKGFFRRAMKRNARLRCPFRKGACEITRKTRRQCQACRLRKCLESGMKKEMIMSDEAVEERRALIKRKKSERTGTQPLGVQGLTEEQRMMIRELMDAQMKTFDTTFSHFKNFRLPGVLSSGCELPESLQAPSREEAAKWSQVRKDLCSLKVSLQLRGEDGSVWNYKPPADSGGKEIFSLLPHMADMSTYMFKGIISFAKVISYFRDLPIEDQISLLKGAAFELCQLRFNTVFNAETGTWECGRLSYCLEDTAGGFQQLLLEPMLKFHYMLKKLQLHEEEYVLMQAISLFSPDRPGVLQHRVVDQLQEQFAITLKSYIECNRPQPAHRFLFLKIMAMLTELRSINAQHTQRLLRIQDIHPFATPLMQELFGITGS
# * hit, by the source's call; ? = inconclusive; / = no result shown.
SMILES,AHR act,MITF act,esBAF inh,GAA850 FXN act,Wnt bcat act,AHR act confirm,PXR act counter
O=C(Nc1ccccc1[N+](=O)[O-])c1cc2ccccc2nc1Cl,12,10,/,2,1,/,/
Cc1ccc(/C=N/Nc2ccnc3cc(Cl)ccc23)c(C)c1,87*,-87,/,-2,-2,16,16*
CO[C@@H]1CN(C)C(=O)c2ccc(NC(=O)C3CCC3)cc2OC[C@@H](C)N(CC2CCCCC2)C[C@@H]1C,/,/,-3,/,/,/,/
Cc1ccc(S(=O)(=O)Nc2ccc3c(c2)C(=O)N([C@@H](C)CO)C[C@@H](C)[C@H](CN(C)S(C)(=O)=O)O3)cc1,/,/,3,/,/,/,/
CN(C)c1ccc(NC(=O)c2ccc3nsnc3c2)cc1,1,67,11,3,/,/,/
CCCC(=O)Nc1ccc2c(c1)C(=O)N(C)[C@@H]1CC[C@H](CC(=O)NC3CCCC3)O[C@H]1CO2,/,/,-2,/,/,/,/
Cc1ccc(Nc2nc(NCCCN3CCOCC3)nc(N)c2[N+](=O)[O-])cc1,10,8,/,-1,-2,/,/
CCOc1ccccc1Nc1nnc(SCC(=O)Nc2cccc(S(=O)(=O)NC3=NCCCCC3)c2)s1,87*,-5,2,-2,-4,76*,127*
CNC(=O)C[C@@H]1CC[C@@H]2[C@H](COC[C@@H](O)CN2Cc2ccc(C(F)(F)F)cc2)O1,/,/,4,/,/,/,/
COc1ccc(-c2cc(-c3cc(OC)ccc3O)[nH]n2)cc1,159*,/,54*,4,/,140*,18*
CC=Cc1ccc2n(c1=O)C[C@@H]1[C@@H](CO)[C@H](C(=O)NCCC)[C@H]2N1CCC(F)(F)F (mixture of isomers),/,/,-3,/,/,/,/
CCCOc1ccccc1-c1nc2c([nH]1)c(=O)[nH]c(=O)n2C,137*,/,-13,-3,-3,79*,34*
FC(F)(F)c1cc(-c2cccs2)nc2cc(-c3ccccc3)nn12,34,-4,0,3,-3,/,/
COCC(=O)N(C)C[C@@H]1Oc2ncc(-c3ccc(F)cc3)cc2C(=O)N([C@@H](C)CO)C[C@H]1C,/,/,3,/,/,/,/
COc1ccc(S(=O)(=O)N[C@H]2C=C[C@@H](CC(=O)N3CCc4ccccc4C3)O[C@@H]2CO)cc1,/,/,-2,/,/,/,/
C=C1c2cc3c(cc2NC(=S)N1Cc1ccccc1)OCO3,86*,/,/,1,-2,65*,145*
C/C(CCc1ccccc1)=N\NC(=O)c1ccccc1[N+](=O)[O-],2,-6,/,0,/,/,/
COC(=O)c1ccccc1NC(=O)Cn1ccnc1,104*,-11,/,3,/,84*,/
CC=Cc1ccc2n(c1=O)C[C@@H]1[C@@H](CO)[C@H](C(=O)NCc3ccccc3)N(C)[C@H]21 (mixture of isomers),/,/,-7,/,/,/,/
Fc1ccccc1CSc1nc2ncc(Br)cc2[nH]1,104*,33,/,2,/,71*,100*
C[C@@H]1CN([C@@H](C)CO)S(=O)(=O)c2ccc(C3=CCCCC3)cc2O[C@@H]1CN(C)C(=O)c1ccncc1,/,/,1,/,/,/,/
O=C(N/N=C/c1c[nH]c2ccccc12)c1cc(-c2ccc3ccccc3c2)n[nH]1,145*,-7,/,0,-5,53*,12*
CC(C)NC(=O)Nc1ccc2c(c1)C(=O)N([C@H](C)CO)C[C@@H](C)[C@H](CN(C)Cc1ccncc1)O2,/,/,-3,/,/,/,/
Cc1ccc(-c2csc(C(O)c3ccc(F)cc3)n2)cc1C (stereo unspecified),/,/,24,4,26,/,/
O=C(C[C@@H]1C[C@H]2c3cc(NC(=O)Nc4ccccc4)ccc3O[C@H]2[C@H](CO)O1)NCCN1CCCCC1,/,/,1,/,/,/,/
SMILES,AHR act,MITF act,esBAF inh,GAA850 FXN act,Wnt bcat act,AHR act confirm,PXR act counter
CCOc1ccc(NC(=O)CNC(=O)COc2ccccc2)cc1,121*,8,/,1,/,15,11*
CCn1c(C)csc1=NC(=O)c1ccccc1O,93*,27,?,3,16,95*,15*
COc1ccc(NC(=O)c2cc(=O)[nH]c3ccccc23)cc1,100*,3,4,1,0,108*,20*
Cc1ccnc(NCc2ccc(Cl)cc2)c1,-4,/,19,0,4,/,/
Cn1ncc([N+](=O)[O-])c1C(=O)Nc1cccc(Cl)c1,99*,/,-2,0,0,107*,21*
O=[N+]([O-])c1cc(/C=N\Nc2nc(-c3ccccc3)cs2)ccc1O,119*,26,/,2,12,39,4
